Experimental data published in PubChem BioAssay AID1159580 (chemical genetic matrix, 2015).
Hit rate of the full screen: of about 5,500 compounds, about 2,000 (36%) were called active. Another 18% or so got no clear call; they are omitted. Rule as the data show it: active = normalized growth mostly below about 0.91 (no sharp cut-off); inconclusive = no clear call, values can overlap the other calls; inactive = mostly above about 0.92. The list shows a part of the results.

Test: chemical genetic growth profiling, strain panel (AID 1159580);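 also: tested at 20 µM; growth read once vehicle control cultures reached saturation at 30 °C; 1 = growth at the plate median or of vehicle wells; lower values mean less growth of the strain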
Conditions: S. cerevisiae deletion strains, growth OD
[1] = locus YAL040C, strain CLN3, hits give low values
[2] = locus YCL061C, strain MRC1 (second series), hits give low values
[3] = locus YDR363W, strain ESC2, hits give low values
[4] = locus YER002W, strain NOP16, hits give low values
[5] = locus YMR307W, strain GAS1, hits give low values
[6] = locus YNL153C, strain GIM3, hits give low values
[7] = locus YNL175C, strain NOP13, hits give low values
[8] = locus YNL197C, strain WHI3, hits give low values
[9] = locus YNL224C, strain SQS1, hits give low values
[10] = locus YOR083W, strain WHI5 (second series), hits give low values
[11] = locus YPL055C, strain LGE1, hits give low values

Measured: normalized growth

Nc1ncnc2c1ncn2C1CCCO1 (centres undefined)
inactive: locus YAL013W, strain DEP1, hits give low values 1.03 | [1] 1.03 | [2] 0.997 | [3] 1.02 | [4] 0.967 | locus YJR075W, strain HOC1, hits give low values 1.02 | [5] 1 | [6] 0.989 | [7] 0.986 | [8] 0.967 | [9] 1 | [10] 0.977 | [11] 1.02

O=C1c2cccc3c(Sc4ccccc4)ccc(c23)C(=O)N1NCCO
inactive: locus YAR019C, strain CDC15, hits give low values 0.921 | locus YBL105C, strain PKC1, hits give low values 0.926 | locus YBR135W, strain CKS1, hits give low values 0.92 | locus YBR136W, strain MEC1, hits give low values 0.929 | locus YBR160W, strain CDC28, hits give low values 0.922 | locus YDL017W, strain CDC7, hits give low values 0.929 | locus YDL028C, strain MPS1, hits give low values 0.924 | locus YDL101C, strain DUN1, hits give low values 0.916 | locus YDL108W, strain KIN28, hits give low values 0.929 | locus YDL132W, strain cdc53, hits give low values 0.941 | locus YDL214C, strain PRR2, hits give low values 0.861 | locus YDR052C, strain DBF4, hits give low values 0.941 | locus YDR054C, strain cdc34, hits give low values 0.936 | locus YDR226W, strain ADK1, hits give low values 0.952 | locus YDR477W, strain SNF1, hits give low values 0.853 | locus YER123W, strain YCK3, hits give low values 0.855 | locus YER133W, strain GLC7, hits give low values 0.908 | locus YFL009W, strain cdc4, hits give low values 0.912 | locus YFL029C, strain CAK1, hits give low values 0.911 | locus YFR003C, strain YPI1, hits give low values 0.923 | locus YFR019W, strain FAB1, hits give low values 0.897 | locus YFR028C, strain CDC14, hits give low values 0.938 | locus YGR040W, strain KSS1, hits give low values 0.859 | locus YGR052W, strain FMP48, hits give low values 0.83 | locus YGR092W, strain DBF2, hits give low values 0.734 | locus YHR079C, strain IRE1, hits give low values 0.84 | locus YHR082C, strain KSP1, hits give low values 0.8 | locus YHR205W, strain SCH9, hits give low values 0.857 | locus YIL147C, strain SLN1, hits give low values 0.921 | locus YJL095W, strain BCK1, hits give low values 0.771 | locus YJL128C, strain PBS2, hits give low values 0.816 | locus YJL157C, strain FAR1, hits give low values 0.896 | locus YJR016C, strain ILV3, hits give low values 0.921 | locus YJR066W, strain TOR1 (second series), hits give low values 0.93 | locus YJR066W, strain TOR1, hits give low values 0.805 | locus YKL048C, strain ELM1, hits give low values 0.831 | locus YKL067W, strain YNK1, hits give low values 0.861 | locus YKL101W, strain HSL1, hits give low values 0.804 | locus YKL193C, strain SDS22, hits give low values 0.912 | locus YKL203C, strain TOR2, hits give low values 0.887 | locus YLR133W, strain CKI1, hits give low values 0.844 | locus YLR403W, strain SFP1, hits give low values 0.863 | locus YML070W, strain DAK1, hits give low values 0.857 | locus YMR001C, strain CDC5, hits give low values 0.914 | locus YMR205C, strain PFK2 (second series), hits give low values 0.854 | locus YMR277W, strain FCP1, hits give low values 0.904 | locus YNL006W, strain LST8, hits give low values 0.931 | locus YNL020C, strain ARK1, hits give low values 0.814 | locus YNL161W, strain CBK1, hits give low values 0.927 | locus YNL183C, strain NPR1, hits give low values 0.784 | locus YNL207W, strain RIO2, hits give low values 0.922 | locus YNL222W, strain SSU72, hits give low values 0.921 | locus YNL307C, strain MCK1 (second series), hits give low values 0.834 | locus YOL078W, strain AVO1, hits give low values 0.911 | locus YOL136C, strain PFK27, hits give low values 0.853 | locus YOR061W, strain CKA2, hits give low values 0.877 | locus YOR119C, strain RIO1, hits give low values 0.936 | locus YOR231W, strain MKK1, hits give low values 0.845 | locus YOR329C, strain SCD5, hits give low values 0.93 | locus YPL031C, strain PHO85, hits give low values 0.837 | locus YPL153C, strain RAD53, hits give low values 0.82 | locus YPL204W, strain HRR25, hits give low values 0.837 | locus YPL209C, strain IPL1, hits give low values 0.923 | locus YPR025C, strain CCL1, hits give low values 0.926 | locus YPR106W, strain ISR1, hits give low values 0.915 | locus YPR111W, strain DBF20, hits give low values 0.957 | strain NNK1, hits give low values 0.897 | strain TSCII, hits give low values 0.917
active: locus YHR030C, strain SLT2, hits give low values 0.577 | locus YLR113W, strain HOG1, hits give low values 0.771 | locus YPL256C, strain CLN2, hits give low values 0.757

C[N+]1(C)CCOC(O)(c2ccc(-c3ccc(C4(O)C[N+](C)(C)CCO4)cc3)cc2)C1 (centres undefined)
inactive: [1] 1.09 | [2] 0.993 | locus YDR150W, strain NUM1, hits give low values 0.99 | [3] 1.02 | [4] 1 | locus YGR078C, strain PAC10, hits give low values 1.01 | locus YMR263W, strain SAP30, hits give low values 1 | [5] 0.993 | [6] 1.05 | [7] 1 | [8] 1.01 | [9] 1 | [10] 1.02 | [11] 0.971 | locus YPL241C, strain CIN2, hits give low values 1
